Experiment [1] is described as follows: qHTS assay to identify small molecule antagonists of the androgen receptor (AR) signaling pathway using the MDA cell line in the presence of 0.5 nM R1881 - cell viability counter screen (AID 1259242). Note: nearly all actives have a fitted effect of over 45% in size. Note: potency is the fitted concentration of half-maximal effect. The essentials: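 Viability of MDA-kb2 cells was multiplexed with the luciferase AR readout; after 16 hr with compounds and R1881 at 0.5 nM final, CellTiter-Fluor fluorescence was recorded.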
(In general: In qHTS, concentration-response curves come from the screen itself.)

For experiment [2], the target named is Estrogen receptor (Homo sapiens) (UniProt P03372). The experiment can be described thus: qHTS assay to identify small molecule antagonists of the estrogen receptor alpha (ER-alpha) signaling pathway using the BG1 cell line in the presence of 0.1 nM 17-beta-estradiol (AID 1259244). Note: nearly all actives have a fitted effect of over 50% in size. Note: potency is the fitted concentration of half-maximal effect. The essentials:
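Estradiol at 0.1 nM (final) stimulates the endogenous ER-alpha of VM7Luc4E2 cells carrying an ERE-driven luciferase; compounds are co-incubated 22 h at 37C and luciferase output quantified by luminescence.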

Experiment [3] can be described thus: qHTS assay to identify small molecule phospholipidosis (PLD) inducers (AID 1259344; active = well fitted curve in the direction sought with a large enough effect; an effect the other way counts as inactive or inconclusive; note: % is set by controls: 0 for no effect and ±100 for the full control effect). The essentials: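 Quantitative HTS in HepG2: compound plus LipidTOX Red dye for 24 h, paraformaldehyde fixation with Hoechst 33342, widefield high-content imaging; amiodarone as positive and DMSO as negative control.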
A short description of experiment [4]: qHTS assay to identify small molecule HDAC inhibitors (AID 1259364). Note: potency is the fitted concentration of half-maximal effect.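 Note: wild-type HCT-116 cells with endogenous class I/II HDAC activity; nearly all actives have a fitted effect of over 45% in size.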 Put shortly:
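Read-out: luminescence of HDAC-Glo I/II reagent, 30 min RT, reflecting class I/II deacetylase activity in whole HCT-116 cells pre-exposed 2 h to DMSO-dissolved compounds.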

A short description of experiment [5]: qHTS assay to identify small molecule HDAC inhibitors - cell viability counter screen (AID 1259365). Note: nearly all actives have a fitted effect of over 50% in size. Note: potency is the fitted concentration of half-maximal effect. The essentials: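 HCT-116 (wild type), 1,500 cells/well, overnight 37C/5% CO2; compound in DMSO 2hr; CellTiter-Glo 30min RT; luminescence read.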
A short description of experiment [6]: qHTS assay to identify small molecule agonists of the sonic hedgehog signaling (Shh) pathway - cell viability counter screen (AID 1259366). Note: nearly all actives have a fitted effect of over 50% in size. Note: potency is the fitted concentration of half-maximal effect. Put shortly: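 CellTiter-Fluor fluorescence read-out, 1 hr at 37C, added after 23hr compound exposure. Cells: 3T3 Gli1-Luc, an NIH/3T3 clone with stably integrated Gli1-Luc reporter, plated 4hr before compound.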
A short description of experiment [7]: qHTS assay to identify small molecule antagonists of the sonic hedgehog signaling (Shh) pathway - cell viability counter screen (AID 1259367). Note: nearly all actives have a fitted effect of over 55% in size. Note: potency is the fitted concentration of half-maximal effect. Put shortly:
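Seed 3T3 Gli1-Luc cells at 2,000 per well; incubate 4 hr; add compound in DMSO, then conditioned medium; incubate at 37C with 5% CO2; add CellTiter-Fluor after 23 hr; read fluorescence 1 hr later.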

Experiment [8] in a line: qHTS assay to identify small molecule agonists of the sonic hedgehog signaling (Shh) pathway (AID 1259368; calls by dose curve;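 note: NIH/3T3-derived 3T3Gli1-Luc cells carrying a stable Gli1-driven firefly luciferase reporter; series mostly up to about 92 µM; % is set by controls: 0 for no effect and ±100 for the full control effect; nearly all actives have a fitted effect of over 15% in size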). The essentials: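 A Gli1 transcriptional response element controlled firefly luciferase in 3T3Gli1-Luc cells. Compounds and a positive control were added 4 hr after plating, and cells were incubated a further 24 hr at 37 C before luminescence detection.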
The nature of experiment [9]: qHTS assay to identify small molecule antagonists of the sonic hedgehog signaling (Shh) pathway (AID 1259369; calls by dose curve; note: nearly all actives have a fitted effect of over 45% in size; note: potency is the fitted concentration of half-maximal effect). Put shortly:
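For antagonist detection, the reporter line received test compounds together with conditioned medium, incubated 24hr at 37 C, 5% CO2, then luminescence was recorded following 30min room-temperature luciferase reagent incubation.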

The target of experiment [10] is Androgen receptor (Homo sapiens) (UniProt P10275). The experiment can be described thus: qHTS assay to identify small molecule antagonists of the androgen receptor (AR) signaling pathway using the MDA cell line in the presence of 0.5 nM R1881 (AID 1259243). Note: potency is the fitted concentration of half-maximal effect; nearly all actives have a fitted effect of over 50% in size. The essentials: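 Reporter cells cultured without CO2 receive test chemicals, then 0.5 nM R1881 final; after 16 hr at 37C, ONE-Glo is added and light output recorded.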
Chain of Androgen receptor (Homo sapiens) (P10275 whole entry, looked up): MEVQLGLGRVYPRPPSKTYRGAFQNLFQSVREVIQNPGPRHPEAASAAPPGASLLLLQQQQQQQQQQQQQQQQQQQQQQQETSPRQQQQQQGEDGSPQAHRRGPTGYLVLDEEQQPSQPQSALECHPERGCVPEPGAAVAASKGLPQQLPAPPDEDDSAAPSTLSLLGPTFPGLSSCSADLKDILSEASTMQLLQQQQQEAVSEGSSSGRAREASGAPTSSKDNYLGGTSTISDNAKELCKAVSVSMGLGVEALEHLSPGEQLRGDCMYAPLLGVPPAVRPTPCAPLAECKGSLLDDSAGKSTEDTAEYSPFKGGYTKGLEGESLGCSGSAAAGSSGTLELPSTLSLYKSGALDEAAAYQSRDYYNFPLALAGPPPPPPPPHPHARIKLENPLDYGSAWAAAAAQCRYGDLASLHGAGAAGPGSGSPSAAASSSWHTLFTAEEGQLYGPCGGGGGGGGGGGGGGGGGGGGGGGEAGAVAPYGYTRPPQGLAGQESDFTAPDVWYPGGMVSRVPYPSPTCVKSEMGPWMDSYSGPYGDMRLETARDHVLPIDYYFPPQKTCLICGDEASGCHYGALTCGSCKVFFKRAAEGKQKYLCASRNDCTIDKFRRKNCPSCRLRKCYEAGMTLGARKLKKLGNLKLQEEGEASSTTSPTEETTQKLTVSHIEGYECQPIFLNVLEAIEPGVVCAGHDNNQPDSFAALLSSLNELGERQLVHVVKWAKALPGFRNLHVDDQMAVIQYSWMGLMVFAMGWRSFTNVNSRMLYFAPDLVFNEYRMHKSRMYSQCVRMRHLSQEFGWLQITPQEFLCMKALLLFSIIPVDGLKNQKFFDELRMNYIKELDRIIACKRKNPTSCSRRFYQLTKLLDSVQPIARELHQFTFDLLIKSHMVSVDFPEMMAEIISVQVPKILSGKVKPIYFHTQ

Unmarked numbers belong to inactive results. Records with an inconclusive call do not appear. Active and inactive are the calls of the source. Unless noted, calls come from the whole dose curve; as a rule, active = well fitted curve in the direction sought with a large enough effect in the repeat runs; inconclusive = weak or mixed curves; inactive = no such curve, though single readings can be large; an effect the other way counts as inactive or inconclusive.

Chain of Estrogen receptor (Homo sapiens) (P03372 whole entry, looked up): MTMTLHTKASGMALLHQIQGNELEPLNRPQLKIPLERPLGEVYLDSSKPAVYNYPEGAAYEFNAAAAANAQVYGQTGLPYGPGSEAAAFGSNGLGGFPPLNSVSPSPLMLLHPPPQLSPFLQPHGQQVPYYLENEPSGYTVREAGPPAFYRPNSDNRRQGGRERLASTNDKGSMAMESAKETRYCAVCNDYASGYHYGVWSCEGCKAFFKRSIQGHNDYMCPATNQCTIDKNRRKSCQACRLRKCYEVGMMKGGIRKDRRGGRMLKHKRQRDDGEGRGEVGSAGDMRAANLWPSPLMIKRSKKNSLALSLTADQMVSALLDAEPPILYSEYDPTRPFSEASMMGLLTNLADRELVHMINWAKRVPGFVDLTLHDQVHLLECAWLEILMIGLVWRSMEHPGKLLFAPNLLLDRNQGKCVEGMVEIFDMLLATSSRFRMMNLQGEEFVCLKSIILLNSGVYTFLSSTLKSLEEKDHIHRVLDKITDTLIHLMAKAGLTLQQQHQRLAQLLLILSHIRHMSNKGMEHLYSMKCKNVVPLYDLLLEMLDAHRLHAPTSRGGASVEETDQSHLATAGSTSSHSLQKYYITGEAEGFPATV

For the molecule `CCCCCCCCCC(=O)O[C@H]1CC[C@H]2[C@@H]3CCC4=CC(=O)CC[C@@H]4[C@H]3CC[C@]12C`, the Potency entry in [1], in experiment [2], in experiment [4], in experiment [5], in [6] and in experiment [7] was “inactive” throughout. Also, the Potency result in experiment [8] and in experiment [9] was “inactive” throughout. Also, in experiment [3], the call was inactive.
On to `CC(=O)[C@H]1CC[C@H]2[C@@H]3CC[C@H]4C[C@](C)(O)CC[C@]4(C)[C@H]3CC[C@]12C`, for which the Potency entry in experiment [1], in experiment [2], in experiment [4], in experiment [5], in [6] and in experiment [7] was “inactive” throughout. Besides, the Potency result in experiment [8] and in experiment [9] was “inactive” throughout. Further, in experiment [3], the molecule was classed as inactive.
Regarding `C[C@H]1CNCCc2ccc(Cl)cc21`, the Potency result in experiment [1], in [2], in [4], in experiment [5], in experiment [6] and in experiment [7] was “inactive” in each case. Also, the Potency entry in [9] is “inactive”. Also, the PLD induction in experiment [3] is 0.0663% [at 7.66 µM].
Take `CCOP(=O)(OCC)O/C(=C/Cl)c1ccc(Cl)cc1Cl`: the Potency entry in experiment [1], in experiment [4], in experiment [5], in [6] and in experiment [7] was “inactive” in each case. Also, the Potency in experiment [2] was 54.5 µM (active). The result in experiment [3] was inactive.
As for `COCCOCCO`, the Potency result in [1], in experiment [2], in [4], in [5] and in experiment [8] was “inactive” in each case. In addition, the call in experiment [3] was inactive. The Potency in experiment [7] was 61.1 µM (active); in experiment [9], 27.3 µM (active).
In the case of `O=S1(=O)OC(c2cc(Br)c(O)c(Br)c2)(c2cc(Br)c(O)c(Br)c2)c2ccccc21`, the Potency in experiment [1] was 22.3 µM (active); in experiment [10], 5.6 µM (active); in experiment [2], 17.7 µM (active); in [4], 3.97 µM (active); in experiment [6], 14.1 µM (active); in [7], 15.8 µM (active). In experiment [9], the Potency is 7.05 µM (active).
In the case of `COC(=O)c1cncn1C(C)c1ccccc1` (configuration not stated), the Potency result in experiment [1], in experiment [2], in experiment [4], in [6], in [7] and in experiment [8] was “inactive” throughout. For the same molecule, in [9], the Potency result was “inactive”. In addition, the outcome in experiment [3] was inactive.
Consider `C=CCOC(C)=O`, for which the Potency result in [1], in experiment [2], in experiment [4], in experiment [6], in experiment [7] and in [9] was “inactive” in each case. The Potency in [10] is 26.9 µM (active).
In the case of `O=[N+]([O-])c1cc(C(F)(F)F)cc([N+](=O)[O-])c1Cl`, the Potency entry in [1], in experiment [2], in experiment [4], in experiment [5] and in experiment [8] was “inactive” in each case. For the same molecule, the Potency in [6] is 30.8 µM (active); in [7], 24.4 µM (active).
For the molecule `CC(C)N(C(=O)COc1nnc(C(F)(F)F)s1)c1ccc(F)cc1`, the Potency entry in [1], in experiment [2], in experiment [4], in experiment [5], in [6] and in experiment [7] was “inactive” throughout. For the same molecule, in experiment [8], the Potency result is “inactive”.
As to `ClP(Cl)(Cl)(Cl)Cl`, the Potency entry in experiment [1], in experiment [2], in experiment [4], in [5], in experiment [6] and in experiment [7] was “inactive” in each case. For the same molecule, the Potency entry in experiment [8] and in experiment [9] was “inactive” throughout.
Take `Cl/C=C\Cl`: the Potency result in experiment [1], in [2], in experiment [4], in experiment [5], in experiment [6] and in experiment [7] was “inactive” throughout. Also, the Potency result in [8] and in [9] was “inactive” in each case.
As to `C=CCCl`, the Potency entry in [1], in experiment [2], in experiment [4], in experiment [5], in experiment [6] and in [7] was “inactive” each time. Also, the Potency result in experiment [8] and in [9] was “inactive” throughout.
As to `C(=NC1CCCCC1)=NC1CCCCC1`, the Potency in experiment [1] was 8.69 µM (active); in experiment [2], 43.3 µM (active). Further, the Potency entry in experiment [4], in [5], in experiment [6], in experiment [7] and in [8] was “inactive” each time.
In the case of `Nc1ccc(N=Nc2ccc(-c3ccc(N=Nc4c(S(=O)(=O)O)cc5cc(S(=O)(=O)O)c(N=Nc6ccccc6)c(O)c5c4N)cc3)cc2)c(N)c1`, the Potency entry in experiment [1], in [2] and in experiment [8] was “inactive” throughout. Further, the Potency in experiment [4] is 15.7 µM (active); in experiment [5] it was 17.6 µM (active); in [6] it was 17.6 µM (active); in experiment [7], 19.7 µM (active).
Consider `COC(=O)C(Br)CBr` (configuration not stated), for which the Potency entry in [1], in experiment [2], in [4], in experiment [5], in [6] and in experiment [7] was “inactive” in each case. Further, the Potency entry in experiment [8] and in experiment [9] was “inactive” each time.
For the molecule `CNP(=O)(OC)Oc1ccc(C(C)(C)C)cc1Cl` (configuration not stated), the Potency entry in experiment [1], in experiment [2], in [4], in experiment [5], in [6] and in [7] was “inactive” throughout. The Potency entry in experiment [8] was “inactive”. The Potency in [9] was 27.3 µM (active).
With `C=C(C#N)CCC#N`, the Potency entry in experiment [1], in [2], in experiment [4], in [5], in experiment [6] and in experiment [7] was “inactive” in each case. The Potency entry in experiment [8] and in experiment [9] was “inactive” throughout.
With `Cc1ccccc1C(=O)Nc1cccc(OC(C)C)c1`, the Potency entry in experiment [1], in experiment [2], in [4], in [5], in experiment [6] and in [7] was “inactive” in each case. The Potency entry in experiment [8] was “inactive”. The Potency in experiment [9] is 17.2 µM (active).
Consider `ClCc1cccc(Cl)c1`, for which the Potency result in [1], in experiment [2], in experiment [4], in experiment [5], in experiment [6] and in experiment [7] was “inactive” each time. For the same molecule, the Potency entry in experiment [8] and in experiment [9] was “inactive” each time.
`CCOP(=S)(OCC)SCSCC`: the Potency result in [1], in [2], in [4], in [5], in [6] and in experiment [7] was “inactive” each time. The Potency result in experiment [8] and in experiment [9] was “inactive” in each case.
For `N#CCc1ccccc1`, the Potency entry in experiment [1], in [2], in [4], in [5], in [6] and in experiment [7] was “inactive” throughout. In addition, the Potency entry in [8] is “inactive”.
For `Clc1cc(Cl)c(Cl)c(Cl)c1`, the Potency entry in experiment [1], in [2], in experiment [4], in [5], in experiment [6] and in experiment [7] was “inactive” throughout. Also, the Potency result in experiment [8] and in experiment [9] was “inactive” in each case.
`CCCCC(CC)COP(=O)(Oc1ccccc1)Oc1ccccc1` (configuration not stated): the Potency entry in experiment [1], in [2], in experiment [4], in experiment [5], in experiment [6] and in experiment [7] was “inactive” in each case. Further, the Potency entry in experiment [8] and in experiment [9] was “inactive” throughout.
`COC(=O)C(C)N(C(=O)Cc1ccccc1)c1c(C)cccc1C` (configuration not stated): the Potency entry in experiment [1], in experiment [2], in experiment [4], in [5], in experiment [6] and in [7] was “inactive” throughout. The Potency result in experiment [8] was “inactive”.
Take `CC(Cl)C(C)Cl` (configuration not stated): the Potency result in [1], in experiment [2], in experiment [4], in [5], in [6] and in [7] was “inactive” throughout. Moreover, in experiment [8], the Potency entry is “inactive”.
In the case of `CCOP(=S)(OCC)SCn1nnc2ccccc2c1=O`, the Potency result in experiment [1], in experiment [4], in experiment [5], in experiment [6], in experiment [7] and in experiment [8] was “inactive” throughout. Moreover, in experiment [2], the Potency was 48.6 µM (active).
`Cc1ccc2ccccc2c1`: the Potency result in experiment [1], in [2], in experiment [4], in [5], in [6] and in experiment [7] was “inactive” throughout. The Potency result in experiment [8] and in experiment [9] was “inactive” throughout.
For `O=C(CBr)OCc1ccccc1`, the Potency result in experiment [1], in experiment [2], in experiment [4], in [5], in experiment [6] and in experiment [7] was “inactive” throughout. For the same molecule, in experiment [8], the Potency result is “inactive”.

(Values after PubChem BioAssay (Tox21).)
